Test results published in ChEMBL document CHEMBL3988442, “University of Dundee, Small-Polar-MMV Screening Library” (2021).
For some of these results: Results with a measured potency or affinity are listed apart.

Key:
Set-up in all cases: scale not given: direction of the effect not stated beside the values
[1] = biological target: Protein translocase subunit SecA (Escherichia coli (strain K12)) (UniProt P10408); assay: Assay to Identify E. coli SecA ATPase Inhibitors; assay type: functional; conditions: 30 µM
[2] = biological target: T1, Ubiquitin-activating enzyme e1, putative (Leishmania donovani (strain BPK282A1)) (UniProt E9BSI1); assay: Leishmania donovani Ubiquitin Activating Enzyme (LdE1); assay type: functional; conditions: 30 µM
T1 sequence (whole entry): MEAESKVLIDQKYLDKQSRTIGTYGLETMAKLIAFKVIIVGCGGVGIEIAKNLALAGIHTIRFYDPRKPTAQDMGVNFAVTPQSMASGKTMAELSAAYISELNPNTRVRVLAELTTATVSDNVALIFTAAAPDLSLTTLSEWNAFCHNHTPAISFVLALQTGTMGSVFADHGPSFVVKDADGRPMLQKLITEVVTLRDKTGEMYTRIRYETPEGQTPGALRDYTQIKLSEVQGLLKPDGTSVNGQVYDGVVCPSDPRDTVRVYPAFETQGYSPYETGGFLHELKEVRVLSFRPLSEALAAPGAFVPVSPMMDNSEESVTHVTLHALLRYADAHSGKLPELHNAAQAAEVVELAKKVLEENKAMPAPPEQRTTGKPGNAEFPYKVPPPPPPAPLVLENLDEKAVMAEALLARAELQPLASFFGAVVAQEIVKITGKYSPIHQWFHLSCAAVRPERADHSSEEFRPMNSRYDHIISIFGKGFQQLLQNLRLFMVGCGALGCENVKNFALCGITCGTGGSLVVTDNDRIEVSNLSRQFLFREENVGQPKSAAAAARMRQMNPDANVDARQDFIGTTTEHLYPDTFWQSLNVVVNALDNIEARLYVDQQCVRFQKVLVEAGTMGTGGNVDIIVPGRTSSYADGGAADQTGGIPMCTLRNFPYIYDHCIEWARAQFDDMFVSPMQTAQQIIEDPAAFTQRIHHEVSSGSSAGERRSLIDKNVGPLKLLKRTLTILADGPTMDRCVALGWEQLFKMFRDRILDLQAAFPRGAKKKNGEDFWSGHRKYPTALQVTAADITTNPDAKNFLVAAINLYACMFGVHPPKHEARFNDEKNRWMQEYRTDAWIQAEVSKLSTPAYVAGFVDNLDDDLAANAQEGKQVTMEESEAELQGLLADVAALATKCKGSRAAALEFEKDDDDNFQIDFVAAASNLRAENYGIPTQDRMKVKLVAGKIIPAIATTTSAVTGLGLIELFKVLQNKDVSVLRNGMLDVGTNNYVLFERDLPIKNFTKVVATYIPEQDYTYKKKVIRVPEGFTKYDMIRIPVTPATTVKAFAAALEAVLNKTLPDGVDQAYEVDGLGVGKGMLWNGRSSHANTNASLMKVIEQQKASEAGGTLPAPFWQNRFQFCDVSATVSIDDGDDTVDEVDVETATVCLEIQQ

[3] = biological target: AMP-activated protein kinase, AMPK (Homo sapiens) (UniProt P54646+O43741+P54619+Q9UGJ0+Q9Y478+Q13131+Q9UGI9); assay: AMP-dependent Kinase enzyme assay. An in vitro enzyme assay that detects ADP turnover that is directly proportional to AMPK activity. This uses naive AMPK that is activated during the assay with MK-8722; assay type: functional; conditions: 30 µM
[4] = biological target: Sialic acid-binding Ig-like lectin 9 (Homo sapiens) (UniProt Q9Y336); assay: Hs-Siglec9 ALPHAscreen SOP 20170721; conditions: 10 µM
Trypanosoma cruzi = assay: Trypanosoma cruzi phosphomannomutase and mannose-1-phosphate guanylyltransferase assay; assay type: functional; conditions: 10 µM
[5] = biological target: T2, Arginase-2, mitochondrial (Homo sapiens) (UniProt P78540); assay: in vitro enzyme assay to detect the production of urea directly proportional to the activity of Arginase II; assay type: functional; conditions: 33.3 µM; note: in the data most compounds retested in dose-response had high values
T2 sequence (whole entry): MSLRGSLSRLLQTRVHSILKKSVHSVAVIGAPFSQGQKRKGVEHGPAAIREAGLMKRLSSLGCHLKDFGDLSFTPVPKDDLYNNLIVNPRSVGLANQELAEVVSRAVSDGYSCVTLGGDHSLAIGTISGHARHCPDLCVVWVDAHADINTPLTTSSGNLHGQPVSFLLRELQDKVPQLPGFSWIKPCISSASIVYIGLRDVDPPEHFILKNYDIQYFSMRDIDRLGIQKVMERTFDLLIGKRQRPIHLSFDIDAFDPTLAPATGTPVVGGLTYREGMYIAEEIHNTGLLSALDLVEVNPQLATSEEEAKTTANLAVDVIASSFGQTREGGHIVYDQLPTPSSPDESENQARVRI

[6] = biological target: T3, Proteasome subunit beta (Trypanosoma cruzi) (UniProt O96673); assay: Trypanosoma cruzi proteasome chymotrypsin-like activity (TcProtChymo) assay.; note: in the data most compounds retested in dose-response had high values; assay type: functional; conditions: 9.37 µM
T3 sequence (whole entry): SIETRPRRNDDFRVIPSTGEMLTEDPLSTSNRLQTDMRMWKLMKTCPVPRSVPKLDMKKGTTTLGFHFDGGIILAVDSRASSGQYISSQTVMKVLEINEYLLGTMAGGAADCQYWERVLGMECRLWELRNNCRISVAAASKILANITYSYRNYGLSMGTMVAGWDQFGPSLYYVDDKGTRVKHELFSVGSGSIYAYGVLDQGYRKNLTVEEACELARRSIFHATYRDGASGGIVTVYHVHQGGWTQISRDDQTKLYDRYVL

Homo sapiens = species on record: Homo sapiens; assay: To identify inhibition of the IFN signalling (Jak-Stat) pathway via expression of an eGFP reporter gene under the control of an IFN-stimulated response element (ISRE) containing MxA promoter.; assay type: functional; conditions: 30 µM
[7] = biological target: T4, Tyrosyl-tRNA synthetase, putative (Trypanosoma cruzi (strain CL Brener)) (UniProt Q4DSP6); assay: Trypanosoma cruzi tyrosyl tRNA synthetase (TcYRS) _High Tyrosine SOP; assay type: functional; conditions: 30 µM; note: in the data most compounds retested in dose-response had high values
T4 sequence (whole entry): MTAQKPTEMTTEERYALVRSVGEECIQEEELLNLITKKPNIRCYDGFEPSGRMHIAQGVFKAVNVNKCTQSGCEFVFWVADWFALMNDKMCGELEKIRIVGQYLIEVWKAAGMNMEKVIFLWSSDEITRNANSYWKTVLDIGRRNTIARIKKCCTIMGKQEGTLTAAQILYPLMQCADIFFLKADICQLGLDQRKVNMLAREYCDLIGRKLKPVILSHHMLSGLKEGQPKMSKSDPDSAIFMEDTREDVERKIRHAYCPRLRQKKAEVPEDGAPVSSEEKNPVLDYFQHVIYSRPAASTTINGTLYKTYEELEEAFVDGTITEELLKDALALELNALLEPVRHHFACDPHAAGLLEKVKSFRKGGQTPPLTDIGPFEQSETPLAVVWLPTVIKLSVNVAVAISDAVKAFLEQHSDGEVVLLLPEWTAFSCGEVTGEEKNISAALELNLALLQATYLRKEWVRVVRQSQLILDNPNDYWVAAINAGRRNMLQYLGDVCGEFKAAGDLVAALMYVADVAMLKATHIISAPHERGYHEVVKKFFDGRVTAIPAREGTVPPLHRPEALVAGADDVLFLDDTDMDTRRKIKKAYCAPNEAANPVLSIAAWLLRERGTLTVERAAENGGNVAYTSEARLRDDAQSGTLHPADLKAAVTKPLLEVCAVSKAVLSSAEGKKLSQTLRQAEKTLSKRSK

[8] = biological target: T4, Tyrosyl-tRNA synthetase, putative (Trypanosoma cruzi (strain CL Brener)); assay: Trypanosoma cruzi tyrosyl tRNA synthetase (TcYRS) SOP; assay type: functional; conditions: 30 µM
[9] = biological target: Chromo domain-containing protein 1 (Saccharomyces cerevisiae (strain ATCC 204508 / S288c) (Baker's yeast)) (UniProt P32657); assay: ScCHD-1 Enzyme Inhibition Assay; assay type: functional; conditions: 30 µM; note: in the data most compounds retested in dose-response had high values
Chain of Chromo domain-containing protein 1 (Saccharomyces cerevisiae (strain ATCC 204508 / S288c) (Baker's yeast)) (P32657 whole entry, the tested form may be a part): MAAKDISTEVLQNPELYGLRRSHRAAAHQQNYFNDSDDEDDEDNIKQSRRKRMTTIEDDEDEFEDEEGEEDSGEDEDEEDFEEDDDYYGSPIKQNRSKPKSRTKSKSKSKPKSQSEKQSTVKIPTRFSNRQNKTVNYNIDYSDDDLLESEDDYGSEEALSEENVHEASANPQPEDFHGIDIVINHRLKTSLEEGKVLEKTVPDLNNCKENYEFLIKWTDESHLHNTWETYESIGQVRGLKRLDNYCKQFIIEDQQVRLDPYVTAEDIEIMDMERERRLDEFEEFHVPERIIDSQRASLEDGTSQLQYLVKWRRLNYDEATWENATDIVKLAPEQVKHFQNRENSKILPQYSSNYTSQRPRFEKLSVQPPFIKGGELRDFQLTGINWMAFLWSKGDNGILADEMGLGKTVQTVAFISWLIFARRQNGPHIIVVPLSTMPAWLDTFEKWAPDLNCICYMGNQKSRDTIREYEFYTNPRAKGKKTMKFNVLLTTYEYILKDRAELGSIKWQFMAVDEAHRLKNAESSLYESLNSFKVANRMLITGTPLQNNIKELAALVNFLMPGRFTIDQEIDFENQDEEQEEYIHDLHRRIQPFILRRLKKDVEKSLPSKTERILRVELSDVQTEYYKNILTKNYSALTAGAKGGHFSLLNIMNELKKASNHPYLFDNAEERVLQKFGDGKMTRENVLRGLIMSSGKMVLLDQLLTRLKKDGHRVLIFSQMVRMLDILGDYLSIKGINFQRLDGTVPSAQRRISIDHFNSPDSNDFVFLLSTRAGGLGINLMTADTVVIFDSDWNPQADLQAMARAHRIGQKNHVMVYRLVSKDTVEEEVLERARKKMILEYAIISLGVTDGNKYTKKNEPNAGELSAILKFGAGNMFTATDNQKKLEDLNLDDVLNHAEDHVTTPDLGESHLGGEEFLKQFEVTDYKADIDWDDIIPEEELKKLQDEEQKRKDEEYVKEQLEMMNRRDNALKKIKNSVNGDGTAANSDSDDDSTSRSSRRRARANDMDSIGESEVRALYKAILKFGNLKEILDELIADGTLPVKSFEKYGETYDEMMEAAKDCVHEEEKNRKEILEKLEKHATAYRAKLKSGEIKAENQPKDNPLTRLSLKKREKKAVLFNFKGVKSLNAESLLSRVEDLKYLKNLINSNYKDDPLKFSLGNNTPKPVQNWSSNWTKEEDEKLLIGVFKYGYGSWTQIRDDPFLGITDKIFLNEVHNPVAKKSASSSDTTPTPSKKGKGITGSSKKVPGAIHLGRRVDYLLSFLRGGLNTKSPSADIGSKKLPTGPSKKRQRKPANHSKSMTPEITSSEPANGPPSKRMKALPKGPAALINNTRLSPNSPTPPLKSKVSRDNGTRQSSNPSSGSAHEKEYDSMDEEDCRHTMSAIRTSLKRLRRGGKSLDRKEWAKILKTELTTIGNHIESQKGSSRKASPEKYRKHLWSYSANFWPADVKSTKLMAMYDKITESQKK

Chain of Protein translocase subunit SecA (Escherichia coli (strain K12)) (P10408 whole entry): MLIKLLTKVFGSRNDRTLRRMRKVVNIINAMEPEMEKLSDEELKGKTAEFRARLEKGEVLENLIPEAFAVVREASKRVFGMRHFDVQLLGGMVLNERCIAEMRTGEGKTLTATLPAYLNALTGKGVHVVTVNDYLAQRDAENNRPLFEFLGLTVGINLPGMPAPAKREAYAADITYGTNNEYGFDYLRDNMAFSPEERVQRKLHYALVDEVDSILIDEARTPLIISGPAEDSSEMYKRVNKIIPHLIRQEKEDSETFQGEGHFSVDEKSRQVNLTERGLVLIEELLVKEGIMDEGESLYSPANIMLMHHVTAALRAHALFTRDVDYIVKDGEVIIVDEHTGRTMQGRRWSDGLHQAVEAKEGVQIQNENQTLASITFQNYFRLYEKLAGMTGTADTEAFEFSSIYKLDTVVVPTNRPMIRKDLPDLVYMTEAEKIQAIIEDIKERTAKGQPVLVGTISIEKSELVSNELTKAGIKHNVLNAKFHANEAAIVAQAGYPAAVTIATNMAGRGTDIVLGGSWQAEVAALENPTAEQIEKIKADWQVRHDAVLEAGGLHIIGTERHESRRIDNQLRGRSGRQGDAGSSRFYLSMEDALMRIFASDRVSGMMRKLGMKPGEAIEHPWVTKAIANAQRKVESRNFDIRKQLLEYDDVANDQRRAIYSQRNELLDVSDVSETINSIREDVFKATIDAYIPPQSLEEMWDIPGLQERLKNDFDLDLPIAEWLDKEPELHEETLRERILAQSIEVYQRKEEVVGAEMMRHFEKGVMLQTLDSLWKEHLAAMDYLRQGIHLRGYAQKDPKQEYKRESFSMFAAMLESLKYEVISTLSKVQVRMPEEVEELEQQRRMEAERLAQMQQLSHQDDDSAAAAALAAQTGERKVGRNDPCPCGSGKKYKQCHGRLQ
Chain of Sialic acid-binding Ig-like lectin 9 (Homo sapiens) (Q9Y336 whole entry): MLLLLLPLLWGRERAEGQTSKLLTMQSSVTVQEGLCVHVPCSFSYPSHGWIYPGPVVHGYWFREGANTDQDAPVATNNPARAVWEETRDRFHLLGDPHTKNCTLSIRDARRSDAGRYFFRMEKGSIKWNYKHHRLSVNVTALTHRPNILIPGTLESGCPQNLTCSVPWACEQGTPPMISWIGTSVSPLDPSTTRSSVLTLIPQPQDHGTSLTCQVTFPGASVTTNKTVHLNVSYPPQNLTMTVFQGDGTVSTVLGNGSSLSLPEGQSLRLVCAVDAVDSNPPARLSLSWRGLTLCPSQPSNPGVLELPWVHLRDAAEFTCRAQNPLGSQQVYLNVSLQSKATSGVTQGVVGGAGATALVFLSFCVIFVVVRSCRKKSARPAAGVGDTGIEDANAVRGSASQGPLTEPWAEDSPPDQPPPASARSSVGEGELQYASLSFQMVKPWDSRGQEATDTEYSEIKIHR

Structure (SMILES) | Percent Effect [1] | Percent Effect [2] | Percent Effect [3] | Percent Effect [4] | Percent Effect (Trypanosoma cruzi) | Percent Effect [5] | Percent Effect [6] | Percent Effect (Homo sapiens) | Percent Effect [7] | Percent Effect [8] | Percent Effect [9]
Cc1nnc(N2CC[C@H](OCC3CC3)[C@@H](Cc3ccccc3)C2)s1 | -2.17% | -5.33% | 8.54% | 9.81% | 5.99% | -31.7% | 7.01% | -7.72% | 0% | 5% | -3.2%
N#Cc1cccc(S(=O)(=O)N2CCCCC2CCN2CCCC2=O)c1 (stereo unspecified) | -5.51% | -52% | -6.45% | 9.03% | 4.76% | 2% | 8.99% | -12.8% | 4.17% | 11.1% | -4.06%
CNc1cc(CNC(=O)c2ccccc2)nc(-c2ccncc2)n1 | -5.75% | 9.46% | 9.36% | -2.66% | 3.56% | -71.7% | 15.8% | 1.41% | 5.38% | 14.3% | -13.8%
CCS(=O)(=O)NC[C@]12COC[C@H]1CN(Cc1cccc(OC)c1)C2 | -2.67% | -2.7% | 2.37% | 5.65% | 6.16% | -4.14% | 7.93% | 11.7% | 0% | 5.13% | 14.6%
Cc1nc(C)n(CC2CCCN2Cc2nc(-c3cccs3)no2)n1 (stereo unspecified) | -2.92% | -7.89% | 1.44% | 6.54% | -0.188% | 2.3% | 6.85% | 17.8% | 5.39% | 12.2% | 1.98%
CCc1cnc(CN(C)C2CCN(CCc3cccs3)C2)o1 (stereo unspecified) | -4.76% | 15.8% | -3.51% | -0.997% | -2.89% | -5.4% | 12.3% | 2.05% | 10.3% | 18.5% | -5.25%
Cc1nnc2n1CCN(CCS(=O)(=O)c1ccccc1)C2 | -2.96% | 15.6% | 2.16% | 8.34% | 1.69% | -3.2% | -2.03% | 27.6% | 2.91% | 14.6% | -8%
CC(=O)N1CC(=O)N(c2ccccc2)CC12CCN(Cc1cccs1)C2 (stereo unspecified) | -0.462% | 16% | -5.96% | 8.98% | 2.51% | -36.4% | 7.69% | -11.1% | 5.21% | 27.5% | -7.74%
Cc1ccc(CCC(=O)N(C)CCN2CCOCC2)c(C)c1 | -0.772% | -5.26% | 4.45% | 4.55% | -0.487% | -7.1% | 17% | -17.1% | 6.38% | 5.2% | 4.92%
CN(C(=O)c1cccc(C(=O)NS(C)(=O)=O)c1)c1ccccc1 | -5.66% | 15.6% | 1.54% | 14.7% | 6.98% | -24.8% | 16.5% | 4.53% | 6.45% | 13.6% | -2.26%
CC(=O)N1CCN(Cn2nc(-c3ccc(F)cc3)oc2=O)CC1 | -3.09% | 23.4% | -4.67% | -7.73% | -2.25% | 0.712% | 8.11% | 15% | 9.71% | 21.9% | -10.3%
